For 15 molecules, inhibition results are on record in ChEMBL document CHEMBL1961873, “Compounds: GSK PKIS; Assays: Nanosyn kinase panel” (2012).

Assay [1] concerns Epidermal growth factor receptor (Homo sapiens), P00533 [T790M]. The note with it: at 1 µM.
Assay [2] has as its system Epidermal growth factor receptor (Homo sapiens), P00533 [L858R,T790M]. The settings on record: at 0.1 µM.
Assay [3] shares this test system. The note with it: at 1 µM.
In assay [4] the target is Ephrin type-A receptor 2 (Homo sapiens) (UniProt P29317). The note with it: at 0.1 µM.
Ephrin type-A receptor 2 (Homo sapiens), sequence (P29317 whole entry): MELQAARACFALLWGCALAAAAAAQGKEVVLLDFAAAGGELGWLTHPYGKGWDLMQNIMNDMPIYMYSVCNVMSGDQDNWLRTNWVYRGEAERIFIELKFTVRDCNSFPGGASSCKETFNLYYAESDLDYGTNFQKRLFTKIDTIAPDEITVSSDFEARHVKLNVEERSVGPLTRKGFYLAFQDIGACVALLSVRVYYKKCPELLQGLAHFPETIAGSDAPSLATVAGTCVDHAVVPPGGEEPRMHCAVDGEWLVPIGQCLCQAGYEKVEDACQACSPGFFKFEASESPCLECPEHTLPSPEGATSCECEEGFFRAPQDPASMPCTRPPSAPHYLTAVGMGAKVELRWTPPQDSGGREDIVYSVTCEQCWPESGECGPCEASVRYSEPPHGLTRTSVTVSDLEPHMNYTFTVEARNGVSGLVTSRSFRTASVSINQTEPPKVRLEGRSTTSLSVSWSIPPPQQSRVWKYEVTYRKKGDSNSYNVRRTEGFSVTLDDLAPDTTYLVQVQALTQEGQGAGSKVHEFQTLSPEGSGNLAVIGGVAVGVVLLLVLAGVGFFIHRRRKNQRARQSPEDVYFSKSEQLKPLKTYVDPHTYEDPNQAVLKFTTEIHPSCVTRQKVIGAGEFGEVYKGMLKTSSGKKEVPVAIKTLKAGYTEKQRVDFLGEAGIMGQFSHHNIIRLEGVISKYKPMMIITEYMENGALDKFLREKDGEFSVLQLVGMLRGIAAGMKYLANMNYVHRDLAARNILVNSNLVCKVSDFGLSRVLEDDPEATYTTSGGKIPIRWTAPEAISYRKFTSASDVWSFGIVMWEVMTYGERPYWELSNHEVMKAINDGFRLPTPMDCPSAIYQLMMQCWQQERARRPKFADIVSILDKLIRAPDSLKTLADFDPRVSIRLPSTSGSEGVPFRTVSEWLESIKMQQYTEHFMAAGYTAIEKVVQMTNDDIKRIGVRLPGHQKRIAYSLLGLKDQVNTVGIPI
The target is the same in assay [5]. The settings on record: at 1 µM.
Assay [6] deals with T1, Ephrin type-A receptor 3 (Homo sapiens) (UniProt P29320).
T1 sequence (whole entry): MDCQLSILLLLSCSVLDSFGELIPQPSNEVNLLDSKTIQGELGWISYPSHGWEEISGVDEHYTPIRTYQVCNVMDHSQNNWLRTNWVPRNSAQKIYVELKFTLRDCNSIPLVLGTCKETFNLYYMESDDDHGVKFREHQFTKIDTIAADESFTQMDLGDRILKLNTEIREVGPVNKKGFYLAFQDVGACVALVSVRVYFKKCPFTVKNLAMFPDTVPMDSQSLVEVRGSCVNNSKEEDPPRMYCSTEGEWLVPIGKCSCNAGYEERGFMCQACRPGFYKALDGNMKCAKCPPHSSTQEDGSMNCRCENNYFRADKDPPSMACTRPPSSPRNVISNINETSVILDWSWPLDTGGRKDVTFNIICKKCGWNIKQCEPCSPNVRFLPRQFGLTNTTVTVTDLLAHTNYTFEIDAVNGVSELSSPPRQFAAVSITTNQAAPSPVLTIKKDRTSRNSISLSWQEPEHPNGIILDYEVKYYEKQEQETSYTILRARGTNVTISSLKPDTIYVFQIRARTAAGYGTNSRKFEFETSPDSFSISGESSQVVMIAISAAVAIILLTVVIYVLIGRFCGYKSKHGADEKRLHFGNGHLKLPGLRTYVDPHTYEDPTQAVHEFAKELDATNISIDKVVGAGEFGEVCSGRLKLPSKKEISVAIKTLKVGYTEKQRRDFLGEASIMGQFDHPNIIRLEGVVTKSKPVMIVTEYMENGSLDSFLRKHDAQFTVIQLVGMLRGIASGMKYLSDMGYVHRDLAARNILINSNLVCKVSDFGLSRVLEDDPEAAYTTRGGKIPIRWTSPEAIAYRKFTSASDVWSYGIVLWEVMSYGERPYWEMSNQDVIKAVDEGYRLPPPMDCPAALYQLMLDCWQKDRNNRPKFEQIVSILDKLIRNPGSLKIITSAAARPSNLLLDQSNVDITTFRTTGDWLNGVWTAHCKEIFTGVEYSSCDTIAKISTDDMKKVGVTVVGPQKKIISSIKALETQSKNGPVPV
The note with it: at 0.1 µM.

The target of assay [7] is T1, Ephrin type-A receptor 3 (Homo sapiens). The note with it: at 1 µM.
Assay [8] deals with Ephrin type-A receptor 4 (Homo sapiens) (UniProt P54764). The settings on record: at 0.1 µM.
Ephrin type-A receptor 4 (Homo sapiens), sequence (P54764 whole entry): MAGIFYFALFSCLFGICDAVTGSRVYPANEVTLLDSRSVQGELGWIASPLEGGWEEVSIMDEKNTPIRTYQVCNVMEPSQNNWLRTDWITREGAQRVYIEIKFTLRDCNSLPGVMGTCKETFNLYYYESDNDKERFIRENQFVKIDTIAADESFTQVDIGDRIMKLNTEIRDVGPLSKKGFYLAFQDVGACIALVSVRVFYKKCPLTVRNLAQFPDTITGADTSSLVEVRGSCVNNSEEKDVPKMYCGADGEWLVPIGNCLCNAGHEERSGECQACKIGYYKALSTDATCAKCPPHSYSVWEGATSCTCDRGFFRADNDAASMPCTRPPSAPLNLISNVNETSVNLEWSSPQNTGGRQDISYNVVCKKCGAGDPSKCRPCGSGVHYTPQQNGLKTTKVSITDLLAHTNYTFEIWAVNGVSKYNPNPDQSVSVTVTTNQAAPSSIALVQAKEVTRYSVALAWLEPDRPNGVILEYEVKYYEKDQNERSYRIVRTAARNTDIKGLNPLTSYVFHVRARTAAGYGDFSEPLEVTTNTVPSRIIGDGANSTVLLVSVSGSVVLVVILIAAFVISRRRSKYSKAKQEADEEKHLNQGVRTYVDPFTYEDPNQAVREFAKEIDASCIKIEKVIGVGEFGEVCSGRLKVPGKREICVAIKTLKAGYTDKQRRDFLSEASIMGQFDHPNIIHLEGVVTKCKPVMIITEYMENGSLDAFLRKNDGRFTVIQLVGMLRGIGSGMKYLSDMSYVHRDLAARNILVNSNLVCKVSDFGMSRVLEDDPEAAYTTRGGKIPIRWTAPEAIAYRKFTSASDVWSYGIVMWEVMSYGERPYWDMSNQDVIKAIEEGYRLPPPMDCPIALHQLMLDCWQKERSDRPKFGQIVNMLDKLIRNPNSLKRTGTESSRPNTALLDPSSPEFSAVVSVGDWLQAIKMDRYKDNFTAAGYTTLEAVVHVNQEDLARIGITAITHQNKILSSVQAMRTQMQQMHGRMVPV
Assay [9] has the same target. The settings on record: at 1 µM.
Assay [10] concerns the target T2, Ephrin type-B receptor 2 (Homo sapiens) (UniProt P29323).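 Note: reported as mean inhibition of EPHB2, from the GSK PKIS dataset.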
T2 sequence (whole entry): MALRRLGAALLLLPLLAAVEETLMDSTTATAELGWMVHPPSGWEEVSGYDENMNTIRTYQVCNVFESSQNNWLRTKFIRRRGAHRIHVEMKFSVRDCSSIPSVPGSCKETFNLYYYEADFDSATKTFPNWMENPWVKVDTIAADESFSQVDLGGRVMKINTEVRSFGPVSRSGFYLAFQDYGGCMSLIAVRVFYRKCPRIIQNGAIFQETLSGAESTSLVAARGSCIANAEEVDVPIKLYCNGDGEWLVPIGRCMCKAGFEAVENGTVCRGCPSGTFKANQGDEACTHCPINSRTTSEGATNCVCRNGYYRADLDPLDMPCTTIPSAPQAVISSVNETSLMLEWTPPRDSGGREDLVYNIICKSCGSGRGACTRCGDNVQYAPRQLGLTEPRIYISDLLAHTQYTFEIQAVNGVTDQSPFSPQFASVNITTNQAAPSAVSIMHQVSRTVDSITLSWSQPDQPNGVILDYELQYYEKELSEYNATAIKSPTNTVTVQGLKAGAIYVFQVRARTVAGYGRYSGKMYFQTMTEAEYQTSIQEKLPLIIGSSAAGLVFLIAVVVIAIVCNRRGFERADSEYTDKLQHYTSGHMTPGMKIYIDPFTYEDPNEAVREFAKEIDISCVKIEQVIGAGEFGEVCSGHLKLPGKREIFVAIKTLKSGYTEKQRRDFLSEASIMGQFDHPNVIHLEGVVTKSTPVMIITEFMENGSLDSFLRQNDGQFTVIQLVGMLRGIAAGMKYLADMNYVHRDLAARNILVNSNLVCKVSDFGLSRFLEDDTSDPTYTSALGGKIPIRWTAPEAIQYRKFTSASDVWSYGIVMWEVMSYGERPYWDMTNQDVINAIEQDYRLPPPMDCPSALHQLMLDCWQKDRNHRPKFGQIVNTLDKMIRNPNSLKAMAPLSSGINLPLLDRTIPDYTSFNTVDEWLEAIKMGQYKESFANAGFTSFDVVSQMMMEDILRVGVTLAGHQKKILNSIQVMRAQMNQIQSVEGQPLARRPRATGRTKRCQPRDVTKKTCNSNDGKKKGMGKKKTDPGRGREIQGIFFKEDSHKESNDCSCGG
The settings on record: at 0.1 µM.

Values joined by “and” are separate entries in the source; they are usually repeats but may differ in a detail not shown here. Equal values may be shown once.

Epidermal growth factor receptor (Homo sapiens), P00533 [T790M], sequence (P00533 whole entry T790M): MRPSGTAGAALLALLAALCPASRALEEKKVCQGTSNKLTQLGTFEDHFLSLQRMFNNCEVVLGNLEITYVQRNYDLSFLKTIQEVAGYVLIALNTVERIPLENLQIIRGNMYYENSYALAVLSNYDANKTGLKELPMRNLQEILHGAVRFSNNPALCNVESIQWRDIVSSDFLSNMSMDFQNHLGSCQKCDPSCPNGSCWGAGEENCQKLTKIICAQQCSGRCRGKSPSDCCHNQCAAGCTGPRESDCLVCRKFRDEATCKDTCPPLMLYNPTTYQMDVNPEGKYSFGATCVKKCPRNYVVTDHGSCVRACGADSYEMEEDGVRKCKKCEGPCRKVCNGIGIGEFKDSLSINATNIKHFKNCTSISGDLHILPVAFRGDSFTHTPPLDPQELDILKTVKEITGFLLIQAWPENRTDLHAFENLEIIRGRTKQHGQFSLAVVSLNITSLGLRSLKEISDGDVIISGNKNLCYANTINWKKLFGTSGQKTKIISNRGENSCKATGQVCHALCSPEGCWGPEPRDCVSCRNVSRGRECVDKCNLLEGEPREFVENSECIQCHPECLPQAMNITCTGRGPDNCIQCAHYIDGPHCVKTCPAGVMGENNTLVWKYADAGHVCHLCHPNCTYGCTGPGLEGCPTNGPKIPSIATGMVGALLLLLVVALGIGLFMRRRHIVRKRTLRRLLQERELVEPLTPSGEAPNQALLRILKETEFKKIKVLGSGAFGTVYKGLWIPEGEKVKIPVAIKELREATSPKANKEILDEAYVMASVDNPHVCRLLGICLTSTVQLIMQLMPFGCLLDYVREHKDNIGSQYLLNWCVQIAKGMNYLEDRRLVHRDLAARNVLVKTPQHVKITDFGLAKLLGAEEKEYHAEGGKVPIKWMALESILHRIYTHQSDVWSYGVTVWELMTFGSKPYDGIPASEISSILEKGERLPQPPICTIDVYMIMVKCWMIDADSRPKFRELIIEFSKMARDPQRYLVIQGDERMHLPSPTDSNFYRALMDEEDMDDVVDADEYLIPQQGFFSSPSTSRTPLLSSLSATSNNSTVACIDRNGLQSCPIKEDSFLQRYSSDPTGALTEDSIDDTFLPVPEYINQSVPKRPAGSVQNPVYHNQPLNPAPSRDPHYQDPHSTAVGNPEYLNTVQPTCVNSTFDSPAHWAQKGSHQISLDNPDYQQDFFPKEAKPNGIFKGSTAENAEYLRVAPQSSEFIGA
Epidermal growth factor receptor (Homo sapiens), P00533 [L858R,T790M], sequence (P00533 whole entry T790M/L858R, looked up): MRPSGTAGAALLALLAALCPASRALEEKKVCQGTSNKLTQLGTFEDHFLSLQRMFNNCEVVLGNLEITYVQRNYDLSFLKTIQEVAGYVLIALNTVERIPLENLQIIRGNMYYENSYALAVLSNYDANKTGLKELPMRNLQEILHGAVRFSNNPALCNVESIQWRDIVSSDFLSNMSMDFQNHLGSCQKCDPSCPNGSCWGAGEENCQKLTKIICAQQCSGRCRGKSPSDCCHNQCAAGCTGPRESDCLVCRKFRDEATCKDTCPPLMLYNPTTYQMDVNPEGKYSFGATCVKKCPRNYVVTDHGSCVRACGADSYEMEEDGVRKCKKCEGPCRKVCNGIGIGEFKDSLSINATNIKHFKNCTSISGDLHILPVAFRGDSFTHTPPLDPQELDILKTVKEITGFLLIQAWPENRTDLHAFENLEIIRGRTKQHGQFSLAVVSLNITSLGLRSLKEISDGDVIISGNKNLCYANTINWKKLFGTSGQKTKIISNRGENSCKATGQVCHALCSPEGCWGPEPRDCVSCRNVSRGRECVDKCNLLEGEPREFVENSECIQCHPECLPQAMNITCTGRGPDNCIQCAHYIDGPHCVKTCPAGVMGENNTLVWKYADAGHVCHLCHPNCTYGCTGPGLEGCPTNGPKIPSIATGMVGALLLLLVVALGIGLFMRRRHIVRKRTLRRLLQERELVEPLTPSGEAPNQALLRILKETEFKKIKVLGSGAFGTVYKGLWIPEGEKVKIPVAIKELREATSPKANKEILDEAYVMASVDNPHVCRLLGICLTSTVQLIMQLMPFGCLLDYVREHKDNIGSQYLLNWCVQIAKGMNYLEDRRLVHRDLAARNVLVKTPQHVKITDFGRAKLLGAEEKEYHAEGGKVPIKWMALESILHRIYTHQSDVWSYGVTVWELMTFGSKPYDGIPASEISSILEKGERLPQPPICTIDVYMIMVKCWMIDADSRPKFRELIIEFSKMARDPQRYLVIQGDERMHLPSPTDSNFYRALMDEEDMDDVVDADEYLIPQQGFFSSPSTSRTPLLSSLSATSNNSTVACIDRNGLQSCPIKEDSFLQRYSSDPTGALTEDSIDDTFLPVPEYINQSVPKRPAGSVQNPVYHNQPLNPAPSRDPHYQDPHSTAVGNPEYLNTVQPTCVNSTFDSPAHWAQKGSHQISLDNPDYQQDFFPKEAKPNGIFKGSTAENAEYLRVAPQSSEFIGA

For orientation: inhibition means the relative decrease from the control value, in per cent. Turning to `Nc1nonc1-c1nc2cnccc2n1C1CC1`, the inhibition in [1] was 0.41% and 1.8%; in [2], 0.14% and 3.74%; in assay [3], 5.5% and 7.11%; in assay [4], 1.3% and -6.99%; in assay [5], 0.04% and -7.28%; in assay [6] it was 3.71% and -1.91%. Moreover, the inhibition in assay [7] is 3.7% and -1.81%; in assay [8], 6.99% and 5.79%; in assay [9] it was 5.96% and 2.69%; in assay [10], 10.5% and 2.91%.

In the case of `Fc1cccc(COc2ccc(Nc3ncncc3C#Cc3ccccc3)cc2Cl)c1`, the inhibition in assay [1] is 3.85%; in [2], 3.98%; in [3], 5.02%; in [4] it was 4.2%; in assay [5], 0.3%; in [6] it was 4.46%. Also, the inhibition came out at 4.68% in assay [7], 9.27% in [8], 13.1% in assay [9] and 8.04% in assay [10].

As for `N#Cc1cccc(Nc2ncc(-c3ccccc3)o2)c1`, the inhibition in assay [1] is 3.24%; in assay [2] it was 0.29%; in assay [3], 3.37%; in assay [4], 1.14%; in [5], 0.54%; in assay [6], 2.39%. Moreover, the inhibition turned out to be 1.84% in assay [7], 6.35% in assay [8], 8.39% in assay [9] and 2.84% in [10].

Consider `CS(=O)(=O)Nc1ccc(-c2cc(-c3ccccc3)cc(C(N)=O)c2N)cc1`, for which the inhibition was -0.33% in assay [1]; 1.11% in assay [2]; 1.75% in assay [3]; -3.41% in assay [4]; -2.62% in assay [5]; 0.48% in [6]. For the same molecule, the inhibition is -0.2% in assay [7], 1.75% in [8], 4.07% in assay [9] and 6.68% in assay [10].

Turning to `O=C(O[C@H]1CN[C@H](C#Cc2cc3ncnc(Nc4ccc(OCc5cccc(F)c5)c(Cl)c4)c3s2)C1)N1CCOCC1`, the inhibition worked out at 18% in [1]; 4.1% in assay [2]; 9.08% in assay [3]; 1.93% in assay [4]; 1.46% in assay [5]; 5.97% in assay [6]. The inhibition was determined as 4.01% in [7], 10.4% in assay [8], 12.3% in assay [9] and 7.71% in assay [10].

For the molecule `COc1cc2c(cc1Nc1nc(Nc3cccc(F)c3C(N)=O)c3cc[nH]c3n1)N(C(=O)CN1CCN(C(C)C)CC1)CC2`, the inhibition in assay [1] came to 27%; in assay [2], 1.09%; in assay [3] it was 47.3%; in assay [4], 1.37%; in assay [5], 0.53%; in assay [6] it was 1.47%. The inhibition in assay [7] is 0.43%; in [8] it was 3.76%; in assay [9], 4.41%; in assay [10], 2.75%.

`c1cnn2ncc(-c3ccnc(NCCCN4CCOCC4)n3)c2c1`: the inhibition in assay [1] is 1.66%; in [2], -1.49%; in [3], 0.81%; in [4], -0.74%; in [5] it was -1.53%; in assay [6], 2.9%. Also, the inhibition was 6.16% in [7], 10% in [8], 5.87% in assay [9] and 6.81% in [10].

With `COc1ccc(Nc2ncc(-c3ccccc3)o2)cc1OC`, the inhibition is -1.98% in assay [1]; -0.33% in assay [2]; -0.29% in assay [3]; 0.89% in [4]; 2.73% in assay [5]; -1.2% in [6]. Further, the inhibition in assay [7] is 1.63%; in assay [8], 2.72%; in assay [9] it was 1.61%; in assay [10] it was -1.69%.

Take `COC(=O)Nc1nc2ccc(Oc3ccc(NC(=O)Nc4cc(C(F)(F)F)ccc4F)cc3)cc2s1`: the inhibition in [1] was -0.72%; in assay [2], 1.64%; in assay [3], -2.5%; in assay [4], 63.5%; in assay [5] it was 93.5%; in assay [6], 51.3%. Also, the inhibition in assay [7] worked out at 68.4%; in assay [8], 83.3%; in assay [9], 86.1%; in assay [10] it was 74.1%.

Consider `Cc1ccc(-c2cc3c(NC(=O)C4CC4)ncnc3o2)cc1`, for which the inhibition was 0.67% in assay [1]; 1.96% in assay [2]; 5.94% in assay [3]; 3.08% in assay [4]; 7.49% in [5]; 3.73% in [6]. The inhibition in assay [7] is 5.51%; in assay [8], 8.88%; in [9] it was 20.5%; in assay [10], 9.13%.

As to `CC(C)c1ccc(-c2cc(-c3c[nH]nc3-c3ccccn3)ccn2)cc1`, the inhibition in assay [1] is 0.59%; in assay [2] it was -1.17%; in assay [3], -2.79%; in assay [4], -1.11%; in assay [5], -2.27%; in assay [6], 2.58%. Further, the inhibition in assay [7] is 5.79%; in assay [8], 6.74%; in [9] it was 4.1%; in [10], 7.84%.

In the case of `N#Cc1ccc2c(-c3ccnc(NC4CC4)n3)c(-c3ccc(F)cc3)nn2c1`, the inhibition in [1] is 2.72%; in assay [2] it was 1.77%; in assay [3], 2.17%; in [4], -2.09%; in assay [5], -0.16%; in assay [6] it was 1.29%. The inhibition in assay [7] was found to be 4.31%; in [8], 5.96%; in [9], 15.6%; in assay [10], 8.8%.

With `CCn1c(-c2nonc2N)nc2cncc(C(=O)NCCNC)c21`, the inhibition was 4.6% in assay [1]; 1.4% in assay [2]; 5.19% in assay [3]; 0.81% in assay [4]; -0.9% in assay [5]; 1.15% in assay [6]. For the same molecule, the inhibition in [7] amounted to 5.09%; in assay [8], 7.32%; in assay [9], 10.1%; in assay [10] it was 12.1%.

For `COc1ccc2ncn(-c3cc(O[C@H](C)c4ccccc4C(F)(F)F)c(C(N)=O)s3)c2c1`, the inhibition is -1.39% in [1]; -1.39% in assay [2]; -0.48% in assay [3]; -3.1% in [4]; -4.03% in assay [5]; 0.39% in [6]. Besides, the inhibition in assay [7] was determined as 2.63%; in assay [8] it was 0.27%; in [9], 0.47%; in assay [10], 1.25%.

In the case of `NC(=O)c1ccc2c(-c3ccnc(NCCCO)n3)c(-c3ccc(F)cc3)nn2c1`, the inhibition in [1] worked out at 2.72%; in assay [2], 4.41%; in [3] it was 6.91%; in assay [4] it was 2.54%; in assay [5], 7.54%; in [6], 5.24%. In addition, the inhibition worked out at 7.21% in assay [7], 11.8% in assay [8], 29.7% in assay [9] and 9.21% in assay [10].
